High-throughput results (PubChem BioAssay)
NR5A2 inv ag: NR5A2 inverse agonism in reporter assay; O00482; inhibition, % at 3.6 µM; actives 0.13% (n = 360,000); HEK293T StAR-luciferase reporter, LRH-1 transfected, 24 h;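 active means inhibition above the mean inhibition of all tested compounds plus 3 SD, cut at about 73% in these data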;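 further: 0% = DMSO wells and 100% = reporter-only cells lacking LRH-1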
Target sequence (O00482 whole entry, looked up): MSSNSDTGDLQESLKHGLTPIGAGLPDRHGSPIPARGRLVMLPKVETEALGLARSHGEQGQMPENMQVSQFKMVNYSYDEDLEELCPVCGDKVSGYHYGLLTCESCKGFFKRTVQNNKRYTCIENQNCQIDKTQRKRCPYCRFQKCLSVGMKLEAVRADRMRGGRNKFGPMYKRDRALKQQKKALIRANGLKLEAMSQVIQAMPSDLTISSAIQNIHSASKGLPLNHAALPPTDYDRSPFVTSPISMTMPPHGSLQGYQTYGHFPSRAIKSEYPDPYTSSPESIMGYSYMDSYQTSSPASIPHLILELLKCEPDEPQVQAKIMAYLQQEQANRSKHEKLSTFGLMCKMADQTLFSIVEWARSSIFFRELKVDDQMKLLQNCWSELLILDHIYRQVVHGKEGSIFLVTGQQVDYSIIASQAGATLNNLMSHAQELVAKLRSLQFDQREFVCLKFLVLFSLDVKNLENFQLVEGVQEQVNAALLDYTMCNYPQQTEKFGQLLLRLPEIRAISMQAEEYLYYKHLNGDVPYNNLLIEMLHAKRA
NCOA3 inh: inhibitors of human steroid receptor coactivator 3 (SRC3); inhibition, % at 3.6 µM; HEK293 GAL4-SRC3 luciferase reporter, luminescence; AID 588352; Q9Y6Q9; actives 0.17% (n = 360,000);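 active means inhibition above a per-campaign cutoff, the mean of all compounds plus 3 SD, cut at about 60% in these data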;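 further: 0% = DMSO-treated cells and 100% = gossypol-treated cells at 36 µM; higher means less SRC3-driven luciferase light from the GAL4 reporter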
SRC2 inh: inhibits human steroid receptor coactivator 2 | Q15596 | HEK293 GAL4-SRC2 luciferase reporter, luminescence | inhibition, % at 9 µM | actives 0.17% (n = 370,000);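 active means inhibition above the mean inhibition of all tested compounds plus 3 SD, set per campaign, cut at about 52% in these data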;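 further: 0% = DMSO treated cells and 100% = cells given Gossypol at 36 µM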
EBV LMP1 NFkB: reduces LMP1-driven NF-kappaB luciferase signal; actives 0.69% (n = 350,000); inhibition, % at 12.5 µM; AID 504558; LMP1-induced NF-kappaB luciferase reporter cells, luminescence; in the data active means inhibition above about 41%;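 further: 0% = neutral control wells and 100% = reference inhibitor control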
SRC1 inh: inhibits human SRC1 coactivator. Q15788. HEK293 GAL4-SRC1 luciferase reporter, luminescence. inhibition, % at 3.6 µM. actives 0.12% (n = 360,000);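 active means inhibition above the campaign mean plus 3 SD, with each screening campaign given its own cutoff, cut at about 60% in these data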;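 further: 0% = DMSO treated cells and 100% = gossypol at 36 µM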
* marks the source's active call; other numbers are inactive results; ! = not confirmed by another sample. This is a sample that favours compounds with a hit; in the whole collection about 0.78% have one here.

What do the screens show for `CCOc1cnn(-c2cc(Oc3ccc(C)cc3)ncn2)c(=O)c1Cl`?
NR5A2 inv ag: -10.3; NCOA3 inh: -11.0; SRC2 inh: -9.2; EBV LMP1 NFkB: 4.1; SRC1 inh: -2.8

How did Cc1ccc(-n2c(Cc3cccs3)nnc2SCC(=O)Nc2ccccc2-c2ccccc2)cc1 do in these assays?
SRC2 inh: -22.8

Results for C=CCN=C1NN=C(c2cc(C)n(CCOC)c2C)CS1 ?
NR5A2 inv ag: -6.9; NCOA3 inh: 27.6; SRC2 inh: 69.5*; EBV LMP1 NFkB: 44.9*; SRC1 inh: 12.6

Results for CN(c1ccccc1)S(=O)(=O)c1ccc(NC(=O)c2ccccc2)cc1 ?
NR5A2 inv ag: 8.8; NCOA3 inh: 12.7; SRC2 inh: 22.7; EBV LMP1 NFkB: -1.3; SRC1 inh: -2.1

Results for C=CCC12C=C(OC)C(=O)C(C1=O)C(c1ccc(OC)cc1)C2C (configuration not stated) ?
SRC2 inh: -32.6

What do the screens show for `C=CC(=O)Nc1ccc(Nc2nc(NC3CCC(N(C)C)CC3)nc3c2ncn3C(C)C)cc1` (configuration not stated)?
NR5A2 inv ag: 97.0*; NCOA3 inh: 83.9*; EBV LMP1 NFkB: 79.1*; SRC1 inh: 86.3*

Results for CCOC(=O)N/N=C/c1c(C)nn(-c2ccccc2Cl)c1Cl ?
NR5A2 inv ag: -59.9; NCOA3 inh: -43.1; SRC2 inh: -100.4; EBV LMP1 NFkB: -15.5; SRC1 inh: -85.2

Results for CN(Cc1cnc2nc(N)nc(N)c2n1)c1ccc(C(=O)N[C@@H](CCC(=O)O)C(=O)O)cc1 ?
NR5A2 inv ag: 41.1; NCOA3 inh: 61.5; SRC2 inh: 10.5; EBV LMP1 NFkB: inconclusive; SRC1 inh: 68.4*!

Results for CCOC(=O)Cc1csc(N/N=C/c2ccc(Cl)cc2)n1 ?
NR5A2 inv ag: -8.3; NCOA3 inh: 14.4; SRC2 inh: 2.5; EBV LMP1 NFkB: 49.3*; SRC1 inh: 3.0

Results for CC1(C)Nc2ccccc2C(=O)N1c1ccccc1 ?
NR5A2 inv ag: -24.4; NCOA3 inh: -42.8; SRC2 inh: -45.9; EBV LMP1 NFkB: 61.8*; SRC1 inh: -35.2

How did O=C(CCn1ccc2cc(S(=O)(=O)N3CCCC3)ccc21)NCCc1ccccc1 do in these assays?
NR5A2 inv ag: 19.1; NCOA3 inh: -1.8; SRC2 inh: -14.6; EBV LMP1 NFkB: 71.6*; SRC1 inh: -31.3

How did O=C(CSc1nnc(-c2ccccc2F)n1-c1ccccc1)c1ccc2ccccc2c1 do in these assays?
SRC2 inh: -21.3

How did COc1ccc(/C=C2\SC(=O)N(CCCC(=O)Nc3ccc(C(=O)O)cc3)C2=O)cc1 do in these assays?
NR5A2 inv ag: 74.2*; NCOA3 inh: 72.7*; SRC2 inh: 90.7*; EBV LMP1 NFkB: 49.9*; SRC1 inh: 72.7*

Results for O=C(N/N=C/c1c(O)ccc2ccccc12)c1cccnc1 ?
NR5A2 inv ag: 91.8*; NCOA3 inh: 77.3*; SRC2 inh: 36.2; EBV LMP1 NFkB: 50.8*; SRC1 inh: 56.9

Results for COc1ccc(C(=O)Nc2ccc(C)cn2)c(OC)c1 ?
NR5A2 inv ag: -30.9; NCOA3 inh: 38.0; SRC2 inh: 56.4*; EBV LMP1 NFkB: 75.0*; SRC1 inh: -7.7

How did Clc1ccc(-c2ccnc(Oc3ccc4ccccc4c3)n2)cc1 do in these assays?
NR5A2 inv ag: 4.0; NCOA3 inh: -12.9; SRC2 inh: -38.9; EBV LMP1 NFkB: 56.6*; SRC1 inh: -16.4

What do the screens show for `COC(=O)[C@H]1C[C@@]2(C3C=CC=C3)c3ccccc3N[C@H]2N1`?
SRC2 inh: 10.9

Results for N=c1c2c(-c3ccccc3)c(-c3ccccc3)n(CCc3ccccc3)c2ncn1CCO ?
SRC2 inh: -28.9

What do the screens show for `Oc1c(Cl)cc(CN2CCOCC2)c2cccnc12`?
NR5A2 inv ag: 45.1; NCOA3 inh: 1.9; SRC2 inh: -0.9; EBV LMP1 NFkB: 7.2; SRC1 inh: 19.0

What do the screens show for `O=C(O)CSc1nnc(-c2ccccc2)c(-c2ccccc2)n1`?
NR5A2 inv ag: -0.2; NCOA3 inh: -13.6; SRC2 inh: 24.7; EBV LMP1 NFkB: -6.1; SRC1 inh: 5.1

Results for O=C(Cc1ccc(-n2c(=O)c3sccc3n(CC(=O)Nc3ccccc3F)c2=O)cc1)NCc1ccco1 ?
NR5A2 inv ag: -13.3; NCOA3 inh: -4.1; SRC2 inh: -21.8; EBV LMP1 NFkB: 69.4*; SRC1 inh: -21.8

How did O=S(=O)(c1ccc(Cl)s1)N1CCC(c2nc3ccccc3o2)CC1 do in these assays?
SRC2 inh: 21.7

What do the screens show for `S=C(NCc1ccccn1)Nc1cccc(Cl)c1`?
NR5A2 inv ag: -16.6; NCOA3 inh: -15.8; SRC2 inh: -38.1; EBV LMP1 NFkB: -14.4; SRC1 inh: -12.7

How did O[C@H](COc1cccc(Br)c1)CN1CCC(C(O)(c2ccccc2)c2ccccc2)CC1 do in these assays?
SRC2 inh: -13.3

What do the screens show for `COC(=O)C12C=C3CC(c4ccc(OC)cc4)=C3C(=O)N1Cc1[nH]c3ccccc3c1C2` (configuration not stated)?
SRC2 inh: -16.7

Results for CC(C)CNS(=O)(=O)c1ccc(CCC(=O)O)cc1 ?
NR5A2 inv ag: 13.3; NCOA3 inh: 3.9; SRC2 inh: 8.2; EBV LMP1 NFkB: -9.0; SRC1 inh: 8.3

How did O=S1(=O)CC(N2CCCCC2)C(N2CCCCC2)C1 (configuration not stated) do in these assays?
NR5A2 inv ag: -10.4; NCOA3 inh: -0.5; SRC2 inh: 26.3; EBV LMP1 NFkB: 50.9*; SRC1 inh: 10.3

How did CC(=O)c1ccc(N2CCN(c3ccnc4cc(Cl)ccc34)CC2)cc1 do in these assays?
NR5A2 inv ag: -10.3; NCOA3 inh: 16.4; SRC2 inh: -6.0; EBV LMP1 NFkB: 47.1*; SRC1 inh: -14.7

How did Oc1ccc(CCNc2ncnc3ccc(Cl)cc23)cc1 do in these assays?
NR5A2 inv ag: 47.3; NCOA3 inh: 57.9; SRC2 inh: 36.8; EBV LMP1 NFkB: 20.1; SRC1 inh: 63.9*

Results for CCOCC(=O)NC(=O)N1C[C@H]2CON(C)[C@H]2C[C@H]1c1ccc(OC)cc1 ?
SRC2 inh: 23.4

Results for C#CCNC(=O)C[C@@H]1C(=O)N(CCc2ccc(Cl)cc2)/C2=C/CCCCC[C@@]21C(=O)OCC ?
SRC2 inh: -0.7

Results for COc1ccccc1-n1cc([C@@H]2C[C@H]3CN(c4ccccc4)C(=O)[C@]34CCCN24)cn1 ?
NR5A2 inv ag: 52.6; NCOA3 inh: 63.9*; SRC2 inh: -31.6; EBV LMP1 NFkB: 60.0*; SRC1 inh: 55.3

Results for Oc1ccc(CN2CCN(Cc3ccccc3)CC2)c2cccnc12 ?
NR5A2 inv ag: -4.6; NCOA3 inh: -1.6; SRC2 inh: 6.6; EBV LMP1 NFkB: -3.8; SRC1 inh: -0.2

What do the screens show for `Cc1ccccc1NNC(=O)C(=O)NNc1ccccc1C`?
NR5A2 inv ag: -2.6; NCOA3 inh: 15.8; SRC2 inh: -8.0; EBV LMP1 NFkB: -26.0; SRC1 inh: -6.1

Results for COc1ccc(/C=C/C(=O)OCC(=O)NCc2ccco2)cc1OC ?
NR5A2 inv ag: 9.0; NCOA3 inh: 17.9; SRC2 inh: -22.6; EBV LMP1 NFkB: 55.5*; SRC1 inh: -1.4

What do the screens show for `CC(C)(C)C(=O)/C(=C/c1ccncc1)n1cncn1`?
NR5A2 inv ag: 52.4; NCOA3 inh: 62.7*; SRC2 inh: 71.9*; EBV LMP1 NFkB: 37.8; SRC1 inh: 54.0
